PvdQ inh = P. aeruginosa PvdQ acylase inhibitors, primary screen, biochemical, fluorescence, plate reader and imaging, single point. purified PvdQ acylase. PvdQ acylase [Pseudomonas aeruginosa LESB58]. AID 488965, 2010. inhibition, % at 10 µM. actives 0.063% (n = 340,000); in the data active means inhibition above about 30%, passing the limit was not always enough; inconclusive means no clear call, values can overlap the other calls;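 further: 0% = vehicle neutral wells and 100% = reference inhibitor wells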
Rtt109 HAT inh = inhibitors of C. albicans Rtt109/Vps75 HAT, primary screen, biochemical, ThioGlo CoA-SH fluorescence, plate reader; Histone acetyltransferase RTT109 (Candida albicans (strain SC5314 / ATCC MYA-2876)), …; purified Rtt109/Vps75, 4 h; inhibition, % at 34.9 µM; actives 0.16% (n = 330,000); AID 540336, 2011;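 active means inhibition of at least 50% in every replicate; inconclusive means best replicate reaches 50% inhibition but some replicates fall short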
Efflux pump mplx = inhibitors of Candida efflux pumps in yeast, primary screen, S. cerevisiae, Nile Red, multiplex. S. cerevisiae Candida pump triplex. inhibition, % at 10 µM. actives 0.44% (n = 330,000);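 active means plate passing quality check with inhibition over a set limit, or well fluorescence over plate mean plus 4 SD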;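 further: Nile Red retained in pooled yeast measured as flow cytometry median fluorescence; 0% = buffer negative control and 100% = Enniatin B positive control; higher means more Nile Red kept so more efflux inhibition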
PDI inh = inhibitors of human PDI, primary screen, biochemical, turbidity, single point, plate reader | Protein disulfide-isomerase (Homo sapiens), P07237 | inhibition, % at 10 µM | AID 588391, 2011 | PDI insulin aggregation turbidity, A650, 90 min | actives 0.052% (n = 350,000);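 active means mean inhibition across replicates of 30% or more, whatever share of single replicates reach that level; inconclusive means mean inhibition below 30% while every single replicate reaches 30%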
Target sequence (P07237 whole entry, looked up): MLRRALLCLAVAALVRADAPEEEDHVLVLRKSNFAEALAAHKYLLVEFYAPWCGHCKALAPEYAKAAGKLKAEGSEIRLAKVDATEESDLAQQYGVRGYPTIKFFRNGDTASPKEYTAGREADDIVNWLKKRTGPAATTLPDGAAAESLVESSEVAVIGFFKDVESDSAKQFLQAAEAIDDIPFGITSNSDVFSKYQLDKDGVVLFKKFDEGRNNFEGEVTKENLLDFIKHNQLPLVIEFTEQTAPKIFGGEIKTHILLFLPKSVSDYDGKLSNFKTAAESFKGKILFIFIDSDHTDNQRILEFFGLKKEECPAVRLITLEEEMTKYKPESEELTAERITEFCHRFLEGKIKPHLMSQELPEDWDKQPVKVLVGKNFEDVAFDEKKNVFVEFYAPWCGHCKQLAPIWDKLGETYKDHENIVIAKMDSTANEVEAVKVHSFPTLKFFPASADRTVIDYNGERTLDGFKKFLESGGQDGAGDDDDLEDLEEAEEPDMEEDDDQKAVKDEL
ERp5 inh = inhibitors of ERp5-driven insulin aggregation, primary screen, biochemical, turbidity, absorbance 650 nm, single point | 90 min | inhibition, % at 9.99 µM | actives 0.05% (n = 350,000) | AID 651711, 2012 | Protein disulfide-isomerase A6 (Homo sapiens), Q15084;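 active means mean replicate inhibition above about 25%, with every replicate also reaching it, limit read from the data, passing the limit was not always enough; inconclusive means only one of those two criteria met; inactive means neither criterion met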
* = called active by the depositor; ? = inconclusive; nt = no result shown; + = active, no number. The list is not random: actives were taken first. Their share in the collection is about 0.54%.

SMILES	PvdQ inh	Rtt109 HAT inh	Efflux pump mplx	PDI inh	ERp5 inh
Fc1ccc(C2CC(c3ccco3)=Nc3ccccc3S2)cc1 (stereo not given)	-2.6	55.7*	0.0	1.1	-3.4
COCC#Cc1ccc(CC[C@H]2O[C@H]3CC[C@H](CO)O[C@H]3C[C@H]2NC(=O)Nc2c(C)noc2C)cc1	nt	nt	nt	nt	6.5
CCS(=O)(=O)N1CC(=O)N2[C@H](C1)[C@@H](c1ccc(C#CCC3CCCC3)cc1)[C@@H]2CO	nt	nt	nt	nt	0.6
O=C(NC1CCCCC1)c1cc(Cl)ccc1[N+](=O)[O-]	61.6*	-40.5	0.0	-16.1	nt
O=C(c1ccncc1)N1CC2(C1)[C@H](c1ccccc1)[C@@H](CO)N2CC1CCOCC1	nt	nt	nt	nt	0.6
O=C(CC1CC1)N1CC(=O)N2[C@H](CO)[C@H](c3ccc(C#Cc4ccccc4)cc3)[C@@H]2C1	nt	nt	nt	nt	-8.0
Cc1sc2c3ccsc3ccc2[n+]1C	-11.3	114.7*	-0.1	11.2	3.5
O=C(O)[C@@H]1[C@@H](CO)[C@@H]2Cn3c(ccc(-c4cncnc4)c3=O)[C@@H]2N1C(=O)C1CCCC1	nt	nt	nt	nt	-7.7
N#C/C(=C\c1ccccc1OCc1ccc(C(=O)O)cc1)C(=O)Nc1ccc(O)cc1	-7.7	-16.8	0.0	50.9*	-0.6
O=C(C[C@H]1C[C@@H]2c3cc(NC(=O)CC4CC4)ccc3O[C@@H]2[C@@H](CO)O1)NCc1ccccc1F	nt	nt	nt	nt	0.0
O=S(=O)(NC[C@@H]1CC[C@H]2[C@H](CN2Cc2cccc(-c3ccccn3)c2)O1)c1ccccc1	nt	nt	nt	nt	0.1
CN(C)c1ccc(NC(=O)/C=C/c2ccccc2Cl)cc1	7.9	56.1*	-2.5	-6.5	nt
CCCn1cc(S(=O)(=O)CC(=O)NC2CCCCC2)c2ccccc21	9.8	50.9*	0.0	-0.6	nt
Oc1ccc(/C=C/c2nc(-c3ccccc3O)n(-c3ccccc3)n2)cc1	-5.8	8.9	0.0	48.2*	nt
COc1ccc2c3c([nH]c2c1)[C@@H](CO)N(Cc1cccnc1)CC31CN(C(=O)CN(C)C)C1	nt	nt	nt	nt	-1.5
COc1ccc(NC(=O)N2CC3(C2)CN(C(=O)C2CCC2)[C@H](CO)c2c3c3ccc(OC)cc3n2C)cc1	nt	nt	nt	nt	3.1
N#C/C(=C\c1ccncc1)c1nc2c(s1)CCCC2	5.8	57.5*	0.0	-0.9	-3.3
Cc1ccc(/C=C2\SC(=S)N(NS(=O)(=O)c3ccc(C)cc3)C2=O)cc1	-12.8	-5.2	-0.1	-2.2	-0.2
COc1cccc(-c2ccc([C@@H]3[C@@H](CO)N4C(=O)CN(C(=O)CN5CCOCC5)C[C@H]34)cc2)c1	nt	nt	nt	nt	-0.9
CC[n+]1c(C)sc2c(C)cc(C)cc21	-17.6	114.1*	0.1	6.3	11.0
CC(C)c1nc(SCC(=O)Nc2ccc(N3CCOCC3)cc2)c2ccccc2n1	-8.3	+	0.3	-2.5	nt
CSc1nc(SCC(=O)O)c2sc3nc(-c4ccccc4)c4c(c3c2n1)CCC4	-2.7	-1.8	nt	52.5*	3.3
O=C1C2C3C=CC(CO)(O3)C2C(=O)N1c1ccc(-c2ccccc2)cc1 (stereo not given)	nt	nt	1.7*	nt	nt
COc1ccc2sc3ccccc3c(=O)c2c1	7.4	1.0	0.0	-6.9	nt
O=C(O)CCc1nc(-c2ccc(Cl)cc2)no1	35.5*	3.3	-0.1	-3.8	nt
SMILES	PvdQ inh	Rtt109 HAT inh	Efflux pump mplx	PDI inh	ERp5 inh
CC(C)NC(=O)Nc1ccc2c(c1)CC(=O)N([C@H](C)CO)C[C@H](C)[C@H](CN(C)C(=O)Nc1ccccc1)O2	nt	nt	nt	nt	-5.7
CSc1c(SCc2ccccc2)cnn(-c2ccccc2)c1=O	10.6	58.1*	-0.4	5.5	nt
Cc1cc(-c2ccccc2)nc2cc(C(=O)NCCCn3ccnc3)nn12	-9.4	-1.3	0.1	1.2	nt
O=C(/C=C/c1ccc2c(c1)OCO2)c1ccc(O)cc1O	1.3	3.1	nt	72.5*	4.5
CNC(=O)C1=C[C@H](c2csc3ccccc23)C[C@H](OCc2ccc(CO)cc2)O1	nt	nt	nt	nt	-1.6
O=C(CN1C(=O)NC2(CCCC2)C1=O)Nc1cc(C(F)(F)F)ccc1N1CCCCC1	1.0	1.5	0.0	-10.5	34.2*
CCCn1cc(SCC(=O)NC2CCCC2)c2ccccc21	-10.1	0.0	0.2	5.5	2.1
Cc1ccc(S(=O)(=O)CCC(=O)NCCc2ccc(Cl)cc2)cc1	8.0	4.2	-0.1	-9.0	3.3
Nc1ccc(N2CCOCC2)c2nonc12	-11.6	nt	-0.1	66.3*	22.1
Cc1cc(NCCCn2ccnc2)n2nc(-c3ccc(Cl)cc3)cc2n1	35.5*	22.0	-0.1	27.3	-1.5
O=S(=O)(Nc1ccc(Br)cc1)c1cccc2nonc12	9.7	3.6	0.4	8.0	-0.4
CC(=O)c1ccc(N2CCN(CC(O)COC(c3ccccc3)c3ccccc3C)CC2)cc1 (stereo not given)	-12.5	-4.0	0.1	-2.5	3.8
CN(C(=O)c1ccc(N2CCCCC2)c([N+](=O)[O-])c1)C1(C)CCS(=O)(=O)C1 (stereo not given)	8.0	53.0*	2.3	2.3	0.2
CO[C@H]1CN(C)C(=O)c2cc(NC(=O)c3ccccc3)ccc2OC[C@@H](C)N(C(=O)C2CC2)C[C@H]1C	nt	nt	nt	nt	-19.4
Cc1ccc(CN(C(=O)c2ccccc2C)C2CCS(=O)(=O)C2)o1 (stereo not given)	7.6	72.5*	-0.2	-1.7	3.0
COc1ccc(S(=O)(=O)N[C@H]2C=C[C@@H](CC(=O)NCCc3ccncc3)O[C@H]2CO)cc1	nt	nt	nt	nt	-1.4
CCCC(=O)Nc1ccc(C(=O)NNC(=S)NC(=O)c2cccs2)cc1	5.7	60.5*	-0.5	6.5	nt
Cc1noc(C)c1NC(=O)N[C@@H]1C=C[C@@H](CC(=O)NCc2ccc(Cl)c(Cl)c2)O[C@H]1CO	nt	nt	nt	nt	2.1
C#CCOCCOCCOCCNc1nc(N2CCN(C(=O)C(Cc3cc4ccccc4[nH]3)n3cc(C(N)C(C)CC)nn3)CC2)nc(N2CCN(C(=O)C(Cc3cc4ccccc4[nH]3)n3cc(C(N)C(C)CC)nn3)CC2)n1 (stereo not given)	-0.9	9.3	nt	54.9*	nt
O=C1NN(c2ccc(F)c(Cl)c2)C(=O)/C1=C\c1cccc(OC(=O)c2cccs2)c1	-15.0	84.3*	-0.1	-15.9	nt
COc1ccc(-c2ccc(OC)cc2)cc1	52.5*	-7.2	0.0	-7.4	nt
